Of roughly 8,800 targets only a part is listed; those with a hit were picked by preference. About 0.5% of all pairs of compound and target were hits.

Chain of UniProt Q05823 (Q05823 whole entry, looked up): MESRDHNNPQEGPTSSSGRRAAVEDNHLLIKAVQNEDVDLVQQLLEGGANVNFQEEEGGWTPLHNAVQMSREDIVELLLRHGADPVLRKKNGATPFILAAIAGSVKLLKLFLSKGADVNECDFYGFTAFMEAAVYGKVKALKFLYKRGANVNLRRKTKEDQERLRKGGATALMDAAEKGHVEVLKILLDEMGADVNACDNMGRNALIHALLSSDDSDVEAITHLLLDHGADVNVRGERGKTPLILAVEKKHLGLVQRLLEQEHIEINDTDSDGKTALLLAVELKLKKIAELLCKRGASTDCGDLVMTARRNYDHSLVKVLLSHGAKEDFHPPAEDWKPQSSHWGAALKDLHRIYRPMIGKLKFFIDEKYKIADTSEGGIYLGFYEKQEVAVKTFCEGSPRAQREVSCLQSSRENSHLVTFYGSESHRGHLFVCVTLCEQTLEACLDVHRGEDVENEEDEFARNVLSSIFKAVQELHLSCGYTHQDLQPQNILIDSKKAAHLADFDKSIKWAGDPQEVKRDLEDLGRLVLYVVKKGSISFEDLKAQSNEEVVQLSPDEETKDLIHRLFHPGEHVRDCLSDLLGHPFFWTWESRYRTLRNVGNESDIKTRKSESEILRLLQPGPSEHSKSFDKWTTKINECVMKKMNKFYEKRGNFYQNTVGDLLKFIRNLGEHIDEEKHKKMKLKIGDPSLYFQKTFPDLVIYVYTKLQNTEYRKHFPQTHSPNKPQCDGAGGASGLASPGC
Chain of UniProt Q9BTD8 (Q9BTD8 whole entry, looked up): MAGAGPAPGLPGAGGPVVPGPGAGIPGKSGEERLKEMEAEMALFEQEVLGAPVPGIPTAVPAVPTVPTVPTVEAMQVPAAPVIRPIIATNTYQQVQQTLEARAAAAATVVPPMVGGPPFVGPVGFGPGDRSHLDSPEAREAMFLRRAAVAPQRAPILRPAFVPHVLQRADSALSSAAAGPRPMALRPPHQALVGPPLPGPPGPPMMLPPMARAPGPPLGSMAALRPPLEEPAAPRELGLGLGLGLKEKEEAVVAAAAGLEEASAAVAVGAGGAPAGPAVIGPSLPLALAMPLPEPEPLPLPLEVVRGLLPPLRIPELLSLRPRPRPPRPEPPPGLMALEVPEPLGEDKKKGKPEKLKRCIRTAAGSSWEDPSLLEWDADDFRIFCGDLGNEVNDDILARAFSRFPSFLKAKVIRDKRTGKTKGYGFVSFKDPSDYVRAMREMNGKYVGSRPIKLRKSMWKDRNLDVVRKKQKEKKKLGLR
Chain of UniProt P58004 (P58004 whole entry, looked up): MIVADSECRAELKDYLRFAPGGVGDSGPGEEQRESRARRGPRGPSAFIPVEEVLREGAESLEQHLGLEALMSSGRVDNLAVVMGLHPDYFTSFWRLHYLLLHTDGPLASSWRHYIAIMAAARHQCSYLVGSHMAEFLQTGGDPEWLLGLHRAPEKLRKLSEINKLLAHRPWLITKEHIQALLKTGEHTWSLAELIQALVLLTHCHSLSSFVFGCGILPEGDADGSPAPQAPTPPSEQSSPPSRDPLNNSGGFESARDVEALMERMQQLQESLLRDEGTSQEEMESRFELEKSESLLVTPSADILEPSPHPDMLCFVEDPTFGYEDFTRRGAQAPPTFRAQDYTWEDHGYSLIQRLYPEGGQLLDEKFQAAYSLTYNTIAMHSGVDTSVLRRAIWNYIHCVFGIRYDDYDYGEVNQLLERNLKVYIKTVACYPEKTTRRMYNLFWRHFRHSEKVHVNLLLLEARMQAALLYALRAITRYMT
Chain of UniProt O95248 (O95248 whole entry, looked up): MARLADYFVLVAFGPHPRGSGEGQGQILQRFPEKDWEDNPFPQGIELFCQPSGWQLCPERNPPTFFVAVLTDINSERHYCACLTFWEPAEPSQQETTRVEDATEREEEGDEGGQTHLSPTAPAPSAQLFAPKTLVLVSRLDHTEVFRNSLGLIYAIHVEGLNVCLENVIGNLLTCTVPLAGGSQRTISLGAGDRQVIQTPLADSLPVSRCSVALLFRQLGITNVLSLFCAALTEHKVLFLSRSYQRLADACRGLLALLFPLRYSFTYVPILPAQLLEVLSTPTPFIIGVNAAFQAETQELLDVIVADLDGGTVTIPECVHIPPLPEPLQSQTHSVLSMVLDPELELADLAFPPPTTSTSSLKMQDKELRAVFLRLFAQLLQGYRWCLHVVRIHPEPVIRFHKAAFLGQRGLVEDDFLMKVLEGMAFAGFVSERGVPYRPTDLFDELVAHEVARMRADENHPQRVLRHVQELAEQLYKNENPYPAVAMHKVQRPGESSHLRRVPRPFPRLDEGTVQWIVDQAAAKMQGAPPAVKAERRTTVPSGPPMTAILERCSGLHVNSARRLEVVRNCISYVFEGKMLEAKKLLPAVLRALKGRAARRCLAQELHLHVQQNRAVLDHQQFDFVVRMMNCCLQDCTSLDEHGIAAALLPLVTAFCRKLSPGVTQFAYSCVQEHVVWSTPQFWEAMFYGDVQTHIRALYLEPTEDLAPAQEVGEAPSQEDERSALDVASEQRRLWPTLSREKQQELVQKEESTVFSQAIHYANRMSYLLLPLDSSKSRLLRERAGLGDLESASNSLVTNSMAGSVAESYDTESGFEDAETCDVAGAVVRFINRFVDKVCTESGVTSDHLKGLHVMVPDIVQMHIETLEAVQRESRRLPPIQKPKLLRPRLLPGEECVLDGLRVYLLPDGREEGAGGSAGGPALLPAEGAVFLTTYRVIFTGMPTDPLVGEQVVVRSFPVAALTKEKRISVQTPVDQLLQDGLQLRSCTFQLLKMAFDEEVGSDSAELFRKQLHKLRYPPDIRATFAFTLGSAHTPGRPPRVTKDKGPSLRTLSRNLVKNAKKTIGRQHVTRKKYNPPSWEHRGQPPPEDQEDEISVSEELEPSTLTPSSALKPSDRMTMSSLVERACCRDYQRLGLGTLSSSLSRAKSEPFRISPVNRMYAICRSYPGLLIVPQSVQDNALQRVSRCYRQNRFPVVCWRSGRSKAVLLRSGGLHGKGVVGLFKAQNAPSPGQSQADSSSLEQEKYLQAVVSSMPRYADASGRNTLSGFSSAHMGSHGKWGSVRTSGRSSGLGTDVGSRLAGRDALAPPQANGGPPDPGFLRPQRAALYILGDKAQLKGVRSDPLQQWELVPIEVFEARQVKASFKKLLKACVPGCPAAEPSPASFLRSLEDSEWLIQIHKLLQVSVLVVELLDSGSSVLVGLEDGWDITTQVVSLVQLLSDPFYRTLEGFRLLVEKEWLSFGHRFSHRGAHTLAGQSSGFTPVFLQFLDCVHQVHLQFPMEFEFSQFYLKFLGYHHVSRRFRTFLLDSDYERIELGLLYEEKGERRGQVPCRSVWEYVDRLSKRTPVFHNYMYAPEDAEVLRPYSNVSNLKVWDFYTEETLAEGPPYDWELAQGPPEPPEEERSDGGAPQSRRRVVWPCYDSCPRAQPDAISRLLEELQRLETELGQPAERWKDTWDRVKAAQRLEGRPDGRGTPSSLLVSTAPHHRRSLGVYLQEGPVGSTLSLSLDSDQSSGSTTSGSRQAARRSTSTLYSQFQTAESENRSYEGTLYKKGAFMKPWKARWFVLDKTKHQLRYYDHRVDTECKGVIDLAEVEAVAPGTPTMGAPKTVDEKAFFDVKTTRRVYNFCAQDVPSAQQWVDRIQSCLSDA
Chain of UniProt P04049 (P04049 whole entry, looked up): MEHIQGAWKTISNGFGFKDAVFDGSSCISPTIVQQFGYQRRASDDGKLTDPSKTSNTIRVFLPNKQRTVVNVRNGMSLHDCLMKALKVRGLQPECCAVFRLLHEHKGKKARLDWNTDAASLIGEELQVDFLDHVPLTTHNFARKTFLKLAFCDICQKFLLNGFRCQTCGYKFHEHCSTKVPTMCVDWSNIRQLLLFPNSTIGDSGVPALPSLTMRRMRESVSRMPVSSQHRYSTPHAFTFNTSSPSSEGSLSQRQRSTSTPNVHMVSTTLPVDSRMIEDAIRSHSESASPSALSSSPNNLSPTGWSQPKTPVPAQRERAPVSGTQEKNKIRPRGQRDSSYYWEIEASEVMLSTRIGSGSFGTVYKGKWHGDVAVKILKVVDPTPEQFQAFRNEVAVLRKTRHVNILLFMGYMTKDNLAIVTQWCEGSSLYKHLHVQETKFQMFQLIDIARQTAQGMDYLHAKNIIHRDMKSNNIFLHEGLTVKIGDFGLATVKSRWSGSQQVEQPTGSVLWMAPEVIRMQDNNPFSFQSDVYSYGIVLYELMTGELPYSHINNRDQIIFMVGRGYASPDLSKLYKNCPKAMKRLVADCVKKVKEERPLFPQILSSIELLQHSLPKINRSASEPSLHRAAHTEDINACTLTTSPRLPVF
Chain of UniProt O00767 (O00767 whole entry, looked up): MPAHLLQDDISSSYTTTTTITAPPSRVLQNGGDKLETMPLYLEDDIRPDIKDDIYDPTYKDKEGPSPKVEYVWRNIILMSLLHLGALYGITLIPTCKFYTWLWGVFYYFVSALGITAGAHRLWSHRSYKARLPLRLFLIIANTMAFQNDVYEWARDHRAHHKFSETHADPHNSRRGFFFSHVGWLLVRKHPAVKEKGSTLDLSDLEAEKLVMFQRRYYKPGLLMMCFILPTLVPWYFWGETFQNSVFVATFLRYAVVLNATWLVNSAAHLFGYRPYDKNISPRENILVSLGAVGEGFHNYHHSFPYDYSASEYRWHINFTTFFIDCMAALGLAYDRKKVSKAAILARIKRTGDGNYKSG
Chain of UniProt Q9GZR2 (Q9GZR2 whole entry, looked up): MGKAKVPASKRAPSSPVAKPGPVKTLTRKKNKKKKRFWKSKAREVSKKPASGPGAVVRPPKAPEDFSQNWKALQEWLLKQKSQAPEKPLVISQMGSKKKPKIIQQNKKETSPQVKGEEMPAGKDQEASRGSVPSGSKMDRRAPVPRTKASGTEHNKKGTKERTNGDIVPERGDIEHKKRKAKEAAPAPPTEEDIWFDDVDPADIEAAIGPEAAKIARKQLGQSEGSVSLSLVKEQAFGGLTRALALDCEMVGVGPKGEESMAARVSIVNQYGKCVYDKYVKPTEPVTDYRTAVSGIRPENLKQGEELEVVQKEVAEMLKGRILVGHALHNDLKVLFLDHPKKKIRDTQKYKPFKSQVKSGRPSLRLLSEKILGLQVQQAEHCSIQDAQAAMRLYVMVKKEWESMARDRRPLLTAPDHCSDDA

Compound in one assay: CC(C)(O)CC(=O)NCCn1ccc2ncnc(Nc3ccc(Oc4cccc(C(F)(F)F)c4)c(Cl)c3)c21
In words: log2 fold change, soluble protein after heating vs DMSO (PISA); higher = thermal stabilisation; K562 lysate, 10 uM; active = over 0.2 and 3.5 SD of the protein, either way, in both replicates (recomputed). Put shortly: (§1)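 Following dounce homogenisation of K562 pellets in PBS pH 7.4 with 1 mM MgCl2, crude extract at 1 mg/mL protein was incubated for 30 min with 10 μM compound. Aliquots were then heated for 3 min over 48°C-58°C and pooled, NP-40 was added to 0.5% at 4°C, and soluble protein was recovered as the supernatant at 21,000xg for 90 min. Channel-sum-equalised TMTpro 16plex LC-MS/MS quantified this protein. Each value, from duplicates, is a log-two fold change in thermal stability relative to solvent controls.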
As for SCML2 (UniProt Q9UQR0), the log2 fold change is 0.034 (inactive).

For the target SESN2 (UniProt P58004), the log2 fold change was 0.007 (inactive).

On to RAF1 isoform 2 (UniProt P04049), for which the log2 fold change is 0.004 (inactive).

RFC3 (UniProt P40938): the log2 fold change was -0.012 (inactive).

In the case of RPS4X (UniProt P62701), the log2 fold change is -0.021 (inactive).

Turning to SEC24D isoform 2 (UniProt O94855), the log2 fold change was -0.018 (inactive).

Turning to SCCPDH (UniProt Q8NBX0), the log2 fold change was 0.112 (inactive).

As for SEH1L isoform 1 (UniProt Q96EE3), the log2 fold change is -0.008 (inactive).

Take RTN4IP1 (UniProt Q8WWV3): the log2 fold change is 0.028 (inactive).

Take RPAP1 (UniProt Q9BWH6): the log2 fold change was -0.015 (inactive).

As to RIOK1 (UniProt Q9BRS2), the log2 fold change was -0.003 (inactive).

REXO4 (UniProt Q9GZR2): the log2 fold change is 0.074 (inactive).

With RNF181 (UniProt Q9P0P0), the log2 fold change is -0.006 (inactive).

Take RBMX (UniProt P38159): the log2 fold change is 0.032 (inactive).

Take RIOK3 (UniProt O14730): the log2 fold change was 0 (inactive).

RNASEH2B (UniProt Q5TBB1): the log2 fold change was 0 (inactive).

Regarding SCD (UniProt O00767), the log2 fold change is -0.009 (inactive).

As to RBM42 (UniProt Q9BTD8), the log2 fold change was -0.007 (inactive).

Consider RPL37A (UniProt P61513), for which the log2 fold change is 0.03 (inactive).

For RPN2 (UniProt P04844), the log2 fold change was -0.035 (inactive).

In the case of RRAGA (UniProt Q7L523), the log2 fold change is -0.524 (inactive).

As to RIC1 (UniProt Q4ADV7), the log2 fold change is -0.074 (inactive).

With RNASEL (UniProt Q05823), the log2 fold change is -0.034 (inactive).

Regarding RECQL5 (UniProt O94762), the log2 fold change was -0.015 (inactive).

Consider QRSL1 (UniProt Q9H0R6), for which the log2 fold change is -0.064 (inactive).

As for SBF1 isoform 4 (UniProt O95248), the log2 fold change is -0.021 (inactive).

RAP1B (UniProt P61224): the log2 fold change is -0.03 (inactive).

With RPS26P11 (UniProt Q5JNZ5), the log2 fold change was -0.034 (inactive).

For the target RPL8 (UniProt P62917), the log2 fold change was -0.002 (inactive).

Turning to RIPK1 (UniProt Q13546), the log2 fold change is -0.011 (inactive).

As to RDX (UniProt P35241), the log2 fold change is 0.002 (inactive).

Take RAB21 (UniProt Q9UL25): the log2 fold change was -0.02 (inactive).

For RBBP7 isoform 2 (UniProt Q16576), the log2 fold change is 0.042 (inactive).

Compound in the next assay: CC(C)C1=C2N=C(C=C(N2N=C1)NCC3=CC=CC=C3)NCCCCCCN
The description is as above. Summed up: as §1
SCML2 (UniProt Q9UQR0): the log2 fold change was -0.011 (inactive).

As for SESN2 (UniProt P58004), the log2 fold change was 0.019 (inactive).

As for RAF1 isoform 2 (UniProt P04049), the log2 fold change was 0.065 (inactive).

For the target RFC3 (UniProt P40938), the log2 fold change was -0.04 (inactive).

Regarding RPS4X (UniProt P62701), the log2 fold change is 0.022 (inactive).

Regarding SEC24D isoform 2 (UniProt O94855), the log2 fold change is 0 (inactive).

In the case of SCCPDH (UniProt Q8NBX0), the log2 fold change was 0.122 (inactive).

As for SEH1L isoform 1 (UniProt Q96EE3), the log2 fold change was 0.005 (inactive).

In the case of RTN4IP1 (UniProt Q8WWV3), the log2 fold change is -0.042 (inactive).

With RPAP1 (UniProt Q9BWH6), the log2 fold change is -0.037 (inactive).

On to RIOK1 (UniProt Q9BRS2), for which the log2 fold change is -0.005 (inactive).

As to REXO4 (UniProt Q9GZR2), the log2 fold change is -0.024 (inactive).

Consider RNF181 (UniProt Q9P0P0), for which the log2 fold change is -0.005 (inactive).

For RBMX (UniProt P38159), the log2 fold change was -0.029 (inactive).

In the case of RIOK3 (UniProt O14730), the log2 fold change is 0.054 (inactive).

On to RNASEH2B (UniProt Q5TBB1), for which the log2 fold change was 0.031 (inactive).

Turning to SCD (UniProt O00767), the log2 fold change was -0.052 (inactive).

As to RBM42 (UniProt Q9BTD8), the log2 fold change is 0.081 (inactive).

With RPL37A (UniProt P61513), the log2 fold change was -0.009 (inactive).

Take RPN2 (UniProt P04844): the log2 fold change is -0.021 (inactive).

For the target RRAGA (UniProt Q7L523), the log2 fold change was 0.006 (inactive).

For RIC1 (UniProt Q4ADV7), the log2 fold change was 0.038 (inactive).

Consider RNASEL (UniProt Q05823), for which the log2 fold change was 0 (inactive).

Regarding RECQL5 (UniProt O94762), the log2 fold change is 0.055 (inactive).

Regarding QRSL1 (UniProt Q9H0R6), the log2 fold change is 0.066 (inactive).

Turning to SBF1 isoform 4 (UniProt O95248), the log2 fold change was -0.079 (inactive).

Consider RAP1B (UniProt P61224), for which the log2 fold change was -0.014 (inactive).

RPS26P11 (UniProt Q5JNZ5): the log2 fold change was -0.019 (inactive).

For RPL8 (UniProt P62917), the log2 fold change was -0.008 (inactive).

Take RIPK1 (UniProt Q13546): the log2 fold change was 0.018 (inactive).

In the case of RDX (UniProt P35241), the log2 fold change was 0.012 (inactive).

Turning to RAB21 (UniProt Q9UL25), the log2 fold change was -0.002 (inactive).

Regarding RBBP7 isoform 2 (UniProt Q16576), the log2 fold change was -0.028 (inactive).

Compound in another assay: CC1=C(C(CC(=O)N1)C2=CC=C(C=C2)C(F)(F)F)C(=O)NC3=C(C=C4C(=C3)C=NN4)F
Described as above. Summed up:
as §1
For the target SCML2 (UniProt Q9UQR0), the log2 fold change is 0.011 (inactive).

Take SESN2 (UniProt P58004): the log2 fold change was -0.051 (inactive).

Turning to RAF1 isoform 2 (UniProt P04049), the log2 fold change was 0.092 (inactive).

As to RFC3 (UniProt P40938), the log2 fold change is 0.004 (inactive).

As to RPS4X (UniProt P62701), the log2 fold change was -0.026 (inactive).

In the case of SEC24D isoform 2 (UniProt O94855), the log2 fold change is -0.009 (inactive).

As to SCCPDH (UniProt Q8NBX0), the log2 fold change is -0.017 (inactive).

For SEH1L isoform 1 (UniProt Q96EE3), the log2 fold change was -0.021 (inactive).

As for RTN4IP1 (UniProt Q8WWV3), the log2 fold change is -0.398 (active).

On to RPAP1 (UniProt Q9BWH6), for which the log2 fold change was 0.011 (inactive).

With RIOK1 (UniProt Q9BRS2), the log2 fold change was 0.004 (inactive).

As to REXO4 (UniProt Q9GZR2), the log2 fold change is 0.023 (inactive).

Regarding RNF181 (UniProt Q9P0P0), the log2 fold change was -0.056 (inactive).

In the case of RBMX (UniProt P38159), the log2 fold change was -0.017 (inactive).

RIOK3 (UniProt O14730): the log2 fold change was -0.011 (inactive).

Consider RNASEH2B (UniProt Q5TBB1), for which the log2 fold change was -0.025 (inactive).

Regarding SCD (UniProt O00767), the log2 fold change is 0.032 (inactive).

With RBM42 (UniProt Q9BTD8), the log2 fold change was 0.025 (inactive).

As for RPL37A (UniProt P61513), the log2 fold change is -0.021 (inactive).

For the target RPN2 (UniProt P04844), the log2 fold change is 0.008 (inactive).

Take RRAGA (UniProt Q7L523): the log2 fold change is 0.005 (inactive).

Turning to RIC1 (UniProt Q4ADV7), the log2 fold change was -0.032 (inactive).

For the target RNASEL (UniProt Q05823), the log2 fold change was -0.023 (inactive).

For RECQL5 (UniProt O94762), the log2 fold change was 0.03 (inactive).

Regarding QRSL1 (UniProt Q9H0R6), the log2 fold change is -0.003 (inactive).

With SBF1 isoform 4 (UniProt O95248), the log2 fold change was 0.045 (inactive).

Take RAP1B (UniProt P61224): the log2 fold change is -0.01 (inactive).

As to RPS26P11 (UniProt Q5JNZ5), the log2 fold change was -0.013 (inactive).

Consider RPL8 (UniProt P62917), for which the log2 fold change was 0.012 (inactive).

On to RIPK1 (UniProt Q13546), for which the log2 fold change is 0.001 (inactive).

As to RDX (UniProt P35241), the log2 fold change is -0.016 (inactive).

Consider RAB21 (UniProt Q9UL25), for which the log2 fold change is 0.019 (inactive).

Regarding RBBP7 isoform 2 (UniProt Q16576), the log2 fold change is -0.029 (inactive).

The values above are taken from the supplement of paper PMC10849652.
